Screens (PubChem)
Most compounds without a hit are left out; they make up all but 21% or so of the library.
Pf growth 48h: inhibits P. falciparum growth in the first generation, 48 h; P. falciparum luciferase growth in erythrocytes, 48 h; Potency, µM (doses to about 28.7 µM), for the others: at the highest dose activity change, negative = inhibition, most hits filed as inhibitors; actives 5.9% (n = 310,000); AID 504832; also: potency is read from the fitted curve at half-maximal effect; % is scaled to controls: 0 for no effect and ±100 for the full control effect
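Firefly luciferase activity from engineered P. falciparum reports growth; inhibitors lower the luminescent signal. Cultures contained 2% hematocrit erythrocytes at 0.1% final parasitemia.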
Cycloheximide cs: affects cycloheximide protein synthesis inhibition readout, counter-screen; cell reporter, cycloheximide protein synthesis inhibition counterscreen; max response, %; actives 12% (n = 300,000); AID 2314; in the data active = max response mostly above about 13%, no sharp cut-off; inactive = mostly below about 14%; also: read at 38.3 µM for the half of the compounds with a filed dose; 0% is about no effect
Pf growth 96h: P. falciparum growth inhibition at 96 hours | P. falciparum luciferase reporter growth, 96 h | Potency, µM (top dose mostly 28.7 µM), for the others: at the top dose activity change, negative = inhibition, usual class: inhibitors | actives 6.9% (n = 320,000) | AID 504834; also: potency is read from the fitted curve at half-maximal effect; % is scaled to controls: 0 for no effect and ±100 for the full control effect
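Luminescence readout: decreased luciferase signal marks inhibited growth of reporter-expressing P. falciparum in infected red cells (2% hematocrit, 0.05% parasitemia final), exposed to compound two generations (96 h, 37 C, 5% CO2).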
NS1 function inh: influenza NS1 inhibition; Potency, µM (series often up to 46.1 µM), inactives show at the highest dose activity, positive = more growth; actives 0.4% (n = 270,000); calls by dose curve; also: potency is read from the fitted curve at half-maximal effect; actives are rising curves; nearly all actives have a fitted effect of over 50% in size
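In this qHTS, NS1 from influenza A is expressed in budding yeast, where it slows growth. Cells are switched from glucose to 2% galactose medium (pH 6.0, -URA), treated with compound, and growth recovery is read at OD600.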
Shiga inhibitor: Shiga toxin inhibition; Vero cells, Shiga toxin protein synthesis inhibition reporter; inhibition, % at 38.7 µM; actives 9.2% (n = 290,000); AID 2315; in the data active = inhibition mostly above about 28%, no sharp cut-off; inactive = mostly below about 43%; also: 0% is about no effect
The depositor's hits bear a star; [ ] = dose if it differs, or a comment. Unless noted, calls follow the shape of the dose curve; as a rule, active = well fitted inhibition curve with a large enough effect; inconclusive = small, poorly fitted or top-dose-only effect, or another doubt; inactive = no such curve, though single readings can be large or run the other way.

Results for COc1ccc(-c2cc(Cl)cc3c(=O)c4ccccc4n(C)c23)cc1F ?
Pf growth 48h: 33%; Cycloheximide cs: -2; Pf growth 96h: 25%; NS1 function inh: 2%; Shiga inhibitor: -2

How did Cc1cc2cc3c(cc2nc1SCc1ccc(C(=O)O)cc1)OCCO3 do in these assays?
Pf growth 48h: 11%; Cycloheximide cs: 5; Pf growth 96h: 9.3µM*; NS1 function inh: -2%; Shiga inhibitor: -8

Results for O=C(O)CCCSc1ccccc1 ?
NS1 function inh: 2%

Results for O=C(O)c1cc(N(Cc2ccccc2O)Cc2ccccc2O)ccc1O ?
Cycloheximide cs: 12; Shiga inhibitor: -2

What do the screens show for `CC(=O)c1ccc2noc(-c3cccc(C)c3)c2c1`?
Pf growth 48h: inconclusive; Cycloheximide cs: 30; Pf growth 96h: 14%; Shiga inhibitor: 44

Results for COc1cccc(CSc2nc3cc4c(cc3cc2C)OCCO4)c1 ?
Pf growth 48h: -8%; Cycloheximide cs: 1; Pf growth 96h: 5.9µM*; NS1 function inh: 9%; Shiga inhibitor: -4

How did C/C=C/c1ccc(OCC(=O)Nc2cc(OC)c(OC)c(OC)c2)c(OC)c1 do in these assays?
Pf growth 48h: -16%; Cycloheximide cs: -2; Pf growth 96h: inconclusive; Shiga inhibitor: -7

Results for COc1ccccc1-c1cn(C(C)(C)C)nc1C ?
Pf growth 48h: 20%; Cycloheximide cs: 13; Pf growth 96h: 44%; Shiga inhibitor: 58

How did COC(=O)c1cc2c(C)c(C)c3ccccn3c-2c1C(=O)OC do in these assays?
Cycloheximide cs: -1; Pf growth 96h: 13µM*; NS1 function inh: 5%; Shiga inhibitor: -11

What do the screens show for `COc1ccccc1CCC(=O)OCC(=O)Nc1ccc2[nH]c(=O)[nH]c2c1`?
Pf growth 48h: -2%; Pf growth 96h: -1%

How did Cc1ccc(C(=O)N/N=C/C2=Cc3ccccc3OC2C)cc1 (stereo unspecified) do in these assays?
Pf growth 48h: inconclusive; Cycloheximide cs: 10; Pf growth 96h: inconclusive; NS1 function inh: -18%; Shiga inhibitor: 11

What do the screens show for `Cn1c(=O)oc2cc(S(=O)(=O)N3CCC(C(=O)NCc4ccccc4)CC3)ccc21`?
Pf growth 48h: inconclusive; Cycloheximide cs: -3; Pf growth 96h: inconclusive; NS1 function inh: -5%; Shiga inhibitor: -4

Results for COc1ccc(C)cc1NC(=O)C(OC(=O)CNC(=O)c1ccc(Br)cc1)c1ccccc1 (stereo unspecified) ?
Pf growth 48h: 5%; Cycloheximide cs: 12*; Pf growth 96h: 43%; NS1 function inh: 5%; Shiga inhibitor: 10

How did COc1cc(C2c3c(c(C)c(C)oc3=O)Oc3c(C)c(C)oc(=O)c32)ccc1OS(=O)(=O)c1ccc(C)cc1 do in these assays?
Pf growth 48h: 5.9µM*; Pf growth 96h: 4.7µM*

What do the screens show for `COC(=O)N/N=C(\C)c1cccc(C(F)(F)F)c1`?
Pf growth 48h: 0%; Cycloheximide cs: 29*; Pf growth 96h: 15%; Shiga inhibitor: 34

What do the screens show for `COc1ccc([C@]23Cc4ccccc4C(O2)C2=C(CCCC2=O)O3)cc1`?
Pf growth 48h: inconclusive; Cycloheximide cs: 1; Pf growth 96h: 1.5µM*; NS1 function inh: 0%; Shiga inhibitor: inactive

How did COc1cc(/C=C/c2cccc[n+]2C)ccc1OCC(=O)Nc1cccc(Cl)c1 do in these assays?
Pf growth 48h: 0.93µM*; Cycloheximide cs: 3; Pf growth 96h: -8%; NS1 function inh: -4%; Shiga inhibitor: -9

How did COCCCN1C(=O)c2[nH]nc(-c3cc(C)cc(C)c3O)c2C1c1ccc(O)c(OC)c1 (stereo unspecified) do in these assays?
Pf growth 48h: 9.3µM*; Cycloheximide cs: -1; Pf growth 96h: inconclusive; NS1 function inh: inconclusive; Shiga inhibitor: -4

How did O=C(NCc1ccccc1)C1CCN(S(=O)(=O)c2ccc(N3CCCC3=O)cc2)CC1 do in these assays?
Pf growth 48h: inconclusive; Cycloheximide cs: 4; Pf growth 96h: 15µM*; NS1 function inh: 16%; Shiga inhibitor: -3

How did CC1Oc2ccccc2C=C1/C=N\NC(=O)c1cccnc1 (stereo unspecified) do in these assays?
Pf growth 48h: 0%; Cycloheximide cs: 20*; Pf growth 96h: 3%; NS1 function inh: -6%; Shiga inhibitor: 53*

What do the screens show for `CSc1nc2ccc(NC(=O)NC(=O)c3c(F)cccc3F)cc2s1`?
Pf growth 48h: 88%; Cycloheximide cs: 17*; Pf growth 96h: 118%; NS1 function inh: 1%; Shiga inhibitor: 20

Results for Cn1c2ccccc2c(=O)c2ccc(F)cc21 ?
Pf growth 48h: -25%; Cycloheximide cs: 16*; Pf growth 96h: inconclusive; NS1 function inh: -104%; Shiga inhibitor: 18

Results for COc1ccccc1CNC(=O)C1CCN(S(=O)(=O)c2ccc(N3CCCC3=O)cc2)CC1 ?
Pf growth 48h: 12µM*; Cycloheximide cs: 9; Pf growth 96h: 15µM*; NS1 function inh: -7%; Shiga inhibitor: -5

Results for COc1cc2c(cc1OC)C1=NC(=O)CN1C(SCc1ccccc1C)=N2 ?
Pf growth 48h: inconclusive; Cycloheximide cs: -3; Pf growth 96h: 12µM*; NS1 function inh: 29%; Shiga inhibitor: -6

What do the screens show for `Cn1c(N)c(C(=O)/C=C/c2ccccc2)c(=O)[nH]c1=O`?
Pf growth 48h: 99%; Cycloheximide cs: 48*; Pf growth 96h: 34%; NS1 function inh: 9%; Shiga inhibitor: 69*

What do the screens show for `COCCNC(=O)c1cc(OC)c(OC)cc1[N+](=O)[O-]`?
Pf growth 48h: 8%; Cycloheximide cs: -7; Pf growth 96h: 27%; NS1 function inh: -1%; Shiga inhibitor: -7

What do the screens show for `C/C(=N\NC(=O)C1CC1)c1ccc(C)c(C)c1`?
Pf growth 48h: inconclusive; Cycloheximide cs: 28; Pf growth 96h: -26%; NS1 function inh: 26%; Shiga inhibitor: 1

Results for COc1ccc(N(C(=O)Cn2cnc3ccccc32)C(C(=O)NC2CCCCC2)c2ccccc2)cc1 (stereo unspecified) ?
Pf growth 48h: 13µM*; Cycloheximide cs: -4; Pf growth 96h: inconclusive; NS1 function inh: 5%; Shiga inhibitor: -7

What do the screens show for `COC(=O)c1cc2n3ccccc3c(C)c(-c3ccccc3)c-2c1C(=O)OC`?
Cycloheximide cs: -6; Pf growth 96h: 9.3µM*; NS1 function inh: 21%; Shiga inhibitor: -8
